Data taken from PubChem BioAssay (NCATS).
Inconclusive results are not listed. Where a call stands in place of a potency, no number is given. Calls of active or inactive are those of the source. The call rests on the fitted dose curve; in most records, active means well fitted curve in the direction sought with a large enough effect; inconclusive means small, poorly fitted or top-dose-only effect, or another doubt; inactive means no such curve, though single readings can be large; an effect the other way counts as inactive or inconclusive.

Columns and labels:
[1] = qHTS for inhibitors of adenylyl cyclases using a fission yeast platform: a pilot screen against the NCATS LOPAC library (AID 1347410)
Method in brief: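 Fission yeast qHTS: CHP2027 cells (AC9-GNAS-PDE4D2, fbp1-GFP), 5x10^6 cells/mL working density, EMM + His/Lys/Ura; LOPAC at up to 57 µM final; 18 h dark, 30C; GFP by laser cytometry. DPI positive control, DMSO vehicle.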

[2] = Validation qHTS assay for inhibitors of Activation Induced Cytidine Deaminase (AID): UDG Counterscreen signal (AID 1347427)
Method in brief: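 Counterscreen read of UDG activity (2 U/mL, 4/3x) in the FRET deamination format with AID (1 uM, 4/3x), DJC20/DJC23 substrates (250 nM, 4x), 4 h at room temperature. NaOH stop, fluorescence at 560 ex/665 em.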

[3] = target: Single-stranded DNA cytosine deaminase (Homo sapiens) (UniProt Q9GZX7); test: Validation qHTS assay for inhibitors of Activation Induced Cytidine Deaminase (AID): AID signal (AID 1347429)
Sequence of Single-stranded DNA cytosine deaminase (Homo sapiens) (Q9GZX7 whole entry, looked up): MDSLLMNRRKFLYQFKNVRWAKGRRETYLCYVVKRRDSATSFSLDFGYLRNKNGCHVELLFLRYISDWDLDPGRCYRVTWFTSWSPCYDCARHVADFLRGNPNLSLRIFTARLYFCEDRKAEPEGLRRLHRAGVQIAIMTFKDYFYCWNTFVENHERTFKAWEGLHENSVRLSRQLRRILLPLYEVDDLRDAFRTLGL
Method in brief: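 Fluorescence at 540 nm excitation and 590 nm emission reports ssDNA cytosine deamination by AID, with UDG in the same well. Compound-treated reactions ran 4 hr at room temperature with DJC20/DJC23 substrate, followed by 30 min NaOH treatment.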

[4] = target: Calcium and integrin-binding protein 1 (Homo sapiens) (UniProt Q99828); test: Validation qHTS for Identification of Calcium Integrin Binding protein 1 (CIB1) Competitor (AID 1508618)
Sequence of Calcium and integrin-binding protein 1 (Homo sapiens) (Q99828 whole entry, looked up): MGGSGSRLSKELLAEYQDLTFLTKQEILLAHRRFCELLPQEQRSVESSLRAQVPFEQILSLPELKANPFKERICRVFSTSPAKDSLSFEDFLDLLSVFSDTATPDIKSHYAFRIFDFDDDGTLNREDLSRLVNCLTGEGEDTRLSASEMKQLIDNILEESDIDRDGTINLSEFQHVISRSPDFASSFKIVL
Method in brief: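 Fluorescence polarization with 1 uM CIB1-GST and 100 nM FITC-alphaIIb peptide in HEPES pH 7.4, NaCl, 5 mM CaCl2, Tween20. Compounds at up to 114 uM final, preincubated with protein 15 min; read after 15 min more at RT.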

[5] = target: Protein phosphatase 1D (Homo sapiens) (UniProt O15297); test: Rhodamine-PBP qHTS Assay for Modulators of WT P53-Induced Phosphatase 1 (WIP1) (AID 1347425)
Sequence of Protein phosphatase 1D (Homo sapiens) (O15297 whole entry, looked up): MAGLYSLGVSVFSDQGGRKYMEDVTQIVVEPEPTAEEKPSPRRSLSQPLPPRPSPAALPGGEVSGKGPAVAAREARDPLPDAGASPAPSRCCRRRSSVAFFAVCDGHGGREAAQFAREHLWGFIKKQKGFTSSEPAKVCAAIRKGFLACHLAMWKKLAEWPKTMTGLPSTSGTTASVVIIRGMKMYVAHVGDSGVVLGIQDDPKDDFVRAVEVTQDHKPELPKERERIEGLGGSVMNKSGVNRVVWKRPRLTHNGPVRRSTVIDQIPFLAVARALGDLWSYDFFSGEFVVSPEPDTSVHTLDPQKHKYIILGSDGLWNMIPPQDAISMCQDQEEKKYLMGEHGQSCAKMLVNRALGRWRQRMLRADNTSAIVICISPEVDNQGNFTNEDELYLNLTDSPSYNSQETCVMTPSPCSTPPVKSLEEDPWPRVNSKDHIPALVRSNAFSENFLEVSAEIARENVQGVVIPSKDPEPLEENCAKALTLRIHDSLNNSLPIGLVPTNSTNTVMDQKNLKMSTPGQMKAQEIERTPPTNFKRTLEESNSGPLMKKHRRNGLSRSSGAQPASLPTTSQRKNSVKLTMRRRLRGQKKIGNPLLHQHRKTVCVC
Method in brief: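 WIP1 (5 nM final) was preincubated with compound for 1 hour at room temperature. It then dephosphorylated 10 uM VEPPL-pS-QETFS peptide in Tris-HCl pH 7.5 with 30 mM MgCl2. Released Pi was detected by 10 uM Rh-PBP fluorescence (ex 525/em 598 nm) read at 1-min intervals for 11 min, as delta f1 - f0.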

[6] = target: Protein phosphatase 1D (Homo sapiens) (UniProt O15297); test: RapidFire Mass Spectrometry qHTS Assay for Modulators of WT P53-Induced Phosphatase 1 (WIP1) (AID 1347424);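 further: amount of dephosphorylated VEPPL-S-QETFS peptide product formed by WIP1; series mostly up to about 63 µM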
Method in brief: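 10 nM WIP1 preincubated with compounds 1 hr at room temperature in pH 7.5 Tris buffer with 30 mM MgCl2, 1 mM TCEP; 2 uM VEPPL-pS-QETFS phosphopeptide for 5 min, formic acid quench; dephosphorylated product quantified by RapidFire MS against labelled standard.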

[7] = Primary qHTS for inhibitors of La Crosse Virus (LACV) - induced cell death in SH-SY5Y cells (AID 1508616);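 further: top concentration of the series differs between compounds; higher means more rescue of cells from virus-induced death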
Method in brief: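 Protection against LACV-induced cell death is scored in SH-SY5Y cells exposed to compounds and virus (0.01 MOI) for 6 days. Data normalized to virus-infected DMSO wells and virus-free DMSO wells.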

O=c1c2ccccc2nc2n1CCc1c-2[nH]c2ccccc12
outcome [1]: inactive | outcome [2]: inactive | outcome [3]: inactive | outcome [4]: inactive

Cc1nc2ccc(CN(C)c3ccc(C(=O)N[C@@H](CCC(=O)O)C(=O)O)s3)cc2c(=O)[nH]1
outcome [5]: inactive

CC(=O)SC[C@@H](C)C(=O)N1CCC[C@H]1C(=O)N[C@@H](Cc1ccccc1)C(=O)O
outcome [5]: inactive

COC(=O)C1=C(C)NC(C)=C(C(=O)OCCN2CCN(C(c3ccccc3)c3ccccc3)CC2)C1c1cccc([N+](=O)[O-])c1 (stereo unspecified)
Potency [6]: inactive | outcome [5]: inactive | outcome [7]: inactive

C=CC(=O)Nc1cc2c(Nc3ccc(F)c(Cl)c3)ncnc2cc1OCCCN1CCOCC1
Potency [6]: inactive | outcome [5]: inactive
